From ChEMBL document CHEMBL3988442, “University of Dundee, Small-Polar-MMV Screening Library” (2021)
Hit rate of the full screen: of about 48,000 compounds, about 13,000 (27%) showed an effect of 50% or more. Some of the results follow.

system: Wolbachia pipientis; assay: Anti-Wolbachia Cell-Based Screen; type: functional; parameters: scale not given: in the data most compounds retested in dose-response had high values; conditions: 5 µM

| SMILES | Percent Effect [%] |
| --- | --- |
| CCc1nc(C2CCCN2C(=O)CCc2c(C)noc2Cl)no1 (stereo unspecified) | 102.7 |
| Cc1ccc(-c2nc(CNC3CCc4ncnn4C3)no2)cc1 (stereo unspecified) | 118.2 |
| COC(=O)c1oc(CNC(C)(C)c2ccc3c(c2)OCO3)cc1C | -12.91 |
| CNc1nc(C)c(C(=O)N2CCCCC2CCN2CCOCC2)s1 (stereo unspecified) | -13.11 |
| CCN1C(=O)CC(c2ccccc2)C12CCN(c1ncc(C)cn1)CC2 (stereo unspecified) | -13.83 |
| O=C(C1CCC1)N1CCC2(CCCN2CC2CC2)CC1.O=C(O)C(F)(F)F | 90.77 |
| CC(=O)N1CCCC2(CCN(Cc3ccc(Cl)c(F)c3)C2)C1 (stereo unspecified) | 9.026 |
| CN(C)C(=O)c1cccc(C2CCN(c3ncccn3)CC2)n1 | 135.8 |
| COCC(=O)N1CC[C@H]2C[C@H](c3nnc(C4CC4)o3)O[C@@H]2C1 | 59.46 |
| Cc1nc2oc(C(=O)N3CCCC3)c(N)c2c2c1CCCC2 | 89.55 |
| CC(C)C(=O)N1CCN(S(C)(=O)=O)CC2(CC(=O)N(C)C2)C1 (stereo unspecified) | 4.406 |
| O=C(c1ccc(S(=O)(=O)NC2CCC2)cc1)N1CC[C@H]2CNC[C@H]21 | -0.3981 |
| CCc1c(C)nc2n(c1=O)CC(C(=O)NCc1cccs1)CS2 (stereo unspecified) | 101.3 |
| CN(C)CCN1CCC2(CC1)CN(Cc1cccnc1)C(=O)CO2.O=C(O)C(F)(F)F.O=C(O)C(F)(F)F.O=C(O)C(F)(F)F | 106.6 |
| Cc1occc1C(=O)N1CCC2(CCCN(Cc3nccs3)C2)C1.O=C(O)C(F)(F)F (stereo unspecified) | 1.287 |
| CCc1nc(C2CCCN2C(=O)CCc2nc(C3CC3)no2)no1 (stereo unspecified) | 115.8 |
| CC(CNC(=O)c1cnc[nH]1)Oc1ccccc1Br (stereo unspecified) | 110.9 |
| Cc1nn(C)c(N2CCOCC2)c1CNC1CCS(=O)(=O)C1 (stereo unspecified) | -13.17 |
| O=S(=O)(c1ccccc1)N1CCCC(Cn2cncn2)C1 (stereo unspecified) | -7.569 |

| SMILES | Percent Effect [%] |
| --- | --- |
| Cc1ncsc1C(=O)N(C)CCc1ccncc1 | -1.181 |
| NC(=O)C1CCN(Cc2cccc(NC(=O)c3ccsc3)c2)CC1 | -7.959 |
| CS(=O)(=O)N1C[C@@H]2OCC(=O)N(CC3CCC3)[C@@H]2C1 | -1.197 |
| O=C1NC[C@@]2(C(=O)O)CN(Cc3cccc(OC4CCCC4)c3)C[C@@H]12 | -26.72 |
| Cc1nc2c(c(=O)n1C)CN(C(=O)C1CCN(C(=O)C3CCC3)CC1)C2 | -3.258 |
| CC(NC(=O)NCc1cc[nH]n1)c1ccc2c(c1)CCC(=O)N2 (stereo unspecified) | -0.03999 |
| COCCC(=O)N1CCCC2(CCC(=O)N(CCc3c[nH]cn3)C2)C1 (stereo unspecified) | 0.09306 |
| CCOc1ccc(NC(=O)Nc2cnc(N3CCOCC3)nc2)cc1 | 2.27 |
| Cc1cc(NCC2CCN(c3ccccc3)C2)n2ncnc2n1 (stereo unspecified) | 0.02222 |
| Cc1ncc2c(c1CNC(=O)C1(c3ccc(F)cc3)CC1)CCNC2 | 13.15 |
| CCc1cnc(C)nc1N1CCN(C(N)=O)CC1 | -3.33 |
| c1ncn(CC2CN(Cc3noc(C4CC4)n3)CCO2)n1 (stereo unspecified) | 0.6807 |
| CC1=N[C@@]2(CC[C@@H]3CN(Cc4ccccc4)C[C@@H]32)C(=O)N1CC1CC1.O=C(O)C(F)(F)F | 87 |
| O=c1ccc2c(n1Cc1ccncc1)CCN(C1CCOC1)CC2 (stereo unspecified) | 8.67 |
| CC1CCCN1C1CCN(C(=O)c2cccc(F)c2)CC1 (stereo unspecified) | 1.778 |
| CCc1nnsc1-c1nc(C(C)C)nn1-c1ccc2c(c1)OCO2 | 11.97 |
| CC(C)(Oc1ccc(F)cc1)C(=O)NCc1ccco1 | -9.094 |
| CC(C)c1cc(C(=O)NCCc2nc3c(s2)CCC3)n(C)n1 | 118.8 |
| CNC(=O)N1CCOC(C)(c2cnn(C)c2)C1 (stereo unspecified) | -1.831 |

| SMILES | Percent Effect [%] |
| --- | --- |
| Cc1nc(CN2CCN(C(=O)CCc3cccnc3)CC2)no1 | -0.7807 |
| CC(C)CC(=O)N1CCC2(CC1)NC(=O)[C@H]1CN(C(=O)N(C)C)C[C@H]12 | -16.51 |
| CCOC(=O)[C@H]1[C@@H](O)C(=O)N(C)C12CCN(C(=O)CC(C)C)CC2 | 122.2 |
| Cc1cnn(CC2CCCN2C(=O)c2cc(C)no2)c1 (stereo unspecified) | 3.618 |
| O=C(CCNS(=O)(=O)c1cccnc1)N1CCOC(c2ccccc2)C1 (stereo unspecified) | -17.46 |
| Cc1ccccc1C1CCN(CCn2cc(-c3cccc(O)c3)nn2)C1 (stereo unspecified) | -0.06043 |
| CC(C)c1nc(C2CCCN2Cc2ccno2)no1 (stereo unspecified) | -3.719 |
| CCOc1cc(C)nc(N2CCN(Cc3nccn3CC)CC2)n1 | -15.08 |
| CCOc1cccc(NC(=O)c2cscn2)n1 | -16.65 |
| CCc1noc(C(C)N2CCC(C(=O)Nc3cnn(CC)c3)CC2)n1 (stereo unspecified) | 11.99 |
| CN(CCCNC(=O)c1cccc(OCC(N)=O)c1)CC(F)(F)F | 0.5585 |
| O=C(c1nc2c(s1)CCCN2C(=O)C1CC1)N1CCCC1 | 12.54 |
| Cc1cn2c(n1)CCC(NC(=O)c1ccc(OCC3CC3)nc1)C2 (stereo unspecified) | -16.45 |
| CCCOC(=O)N1CCCC(c2nnc(CN3CCOCC3)n2C)C1 (stereo unspecified) | -3.793 |
| NC(=O)CN1CC2(CCC1=O)CCN(Cc1cc(F)cc(F)c1)CC2 | 6.606 |
| CO[C@@H]1CCN(Cc2nccn2C)[C@H]1Cc1cccnc1.O=C(O)C(F)(F)F.O=C(O)C(F)(F)F | 5.954 |
| CCNC(=O)NC(=O)CNC(C)(C)c1ccc2c(c1)OCCO2 | 126.2 |
| CCOc1ccc(C(C)NC(=O)N2CCC(C(N)=O)CC2)cc1OC (stereo unspecified) | -11.4 |
